Source: PubChem BioAssay
An excerpt weighted towards active compounds, which were near 19% of everything screened.
TDP1 cell noCPT: qHTS for Inhibitors of human tyrosyl-DNA phosphodiesterase 1 (TDP1): qHTS in cells in absence of CPT. DT40 Tdp1-/- hTDP1 cells, no CPT, ATP luminescence, 48 h. Potency, µM (highest dose often 46.2 µM), for inactives: at the top dose activity change, negative = growth inhibition, hits mostly inhibitors. hit rate 15% among 420,000; note: nearly all actives have a fitted effect of over 55% in size
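Chicken DT40 Tdp1-/- cells stably complemented with human TDP1 were seeded at 400 cells/well with DMSO in place of 20 nM camptothecin. After compound pinning, cells grew at least 48 hr at 37 °C; viability read by CellTiter-Glo luminescence.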
HT1080-NT tox: qHTS for induction of synthetic lethality in tumor cells producing 2HG: qHTS for the HT-1080-NT fibrosarcoma cell line; HT-1080-NT fibrosarcoma viability, CellTiter-Glo ATP luminescence, 48 h; AID 686970, 2013; hit rate 1.6% among 360,000; Potency, µM (doses to about 46.1 µM), for inactives: at the highest dose activity, negative = less viability, usual class: cytotoxic;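 note: NT is the 2HG producing partner of a matched IDH1 knockdown line; 0% = DMSO-treated cells and -100% = media-only wells without cells; nearly all actives have a fitted effect of over 55% in size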
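750 cells/well, RPMI + 5% FBS; 2 h settle, compound pin-transfer, 48 h at 37 degrees C. CellTiter-Glo 10 min RT, luminescence. Normalized to DMSO and media-only wells.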
KB-3-1 tox: qHTS assay for MDR1-selective chemotherapeutics: Primary screen using the parental adenocarcinoma cell KB-3-1 | KB-3-1 viability, CellTiter-Glo ATP luminescence, 72 h | Potency, µM (series often up to 46.1 µM), usual class: cytotoxic | hit rate 1.4% among 400,000; note: nearly all actives have a fitted effect of over 60% in size
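KB-3-1 parental drug-naive adenocarcinoma cells in DMEM/10% FBS, incubated 72 h at 37 C with pin-transferred compounds across a concentration series. Viability by CellTiter-Glo luminescence; concentration-response curves fitted after normalization.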
HT1080 IDH1KD tx: qHTS for induction of synthetic lethality in tumor cells producing 2HG: qHTS for the HT-1080-IDH1KD cell line. HT-1080 IDH1 knockdown viability, ATP luminescence, 48 h. AID 686971, 2013. Potency, µM (doses to about 46.1 µM), inactives show at the top dose activity, negative = toxicity, actives largely listed as cytotoxic. hit rate 2% among 360,000;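 note: 0% = DMSO wells and -100% = cell-free medium wells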
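After a 2 h attachment period, IDH1KD HT-1080 cells took pin-transferred compound for 48 h at 37 °C; ATP-based luminescence after 10 min room-temperature reagent incubation reported viability.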
DT40 TDP1 CPT: qHTS for Inhibitors of human tyrosyl-DNA phosphodiesterase 1 (TDP1): qHTS in cells in presence of CPT | chicken DT40 Tdp1-/-;hTDP1 cells + 20 nM CPT, ATP luminescence, 48 h | Potency, µM (series often up to 46.2 µM), without a hit: at the highest dose activity change, negative = growth inhibition, actives largely listed as inhibitors | hit rate 12% among 420,000 | AID 686979, 2013; note: nearly all actives have a fitted effect of over 55% in size
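Chicken DT40 Tdp1-/- cells complemented with human TDP1, 400 cells/well, exposed to compounds plus 20 nM camptothecin for at least 48 h at 37 C; viability read as ATP content by CellTiter-Glo luminescence.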
KB-V1 cytotox: qHTS assay for MDR1-selective chemotherapeutics: Primary screen using the drug-selected MDR subline cells KB-V1; Potency, µM (highest dose often 46.1 µM), usual class: cytotoxic; KB-V1 MDR cells viability, CellTiter-Glo, 72 h; AID 1347076, 2019; hit rate 3.4% among 400,000; note: nearly all actives have a fitted effect of over 60% in size
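Cytotoxicity toward P-gp-expressing KB-V1 cells was determined as loss of CellTiter-Glo luminescence after 72 h at 37 degrees C. Compounds were tested in quantitative HTS format across a concentration range, with curves fitted to normalized data.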
The depositor's hits bear a star; i = inactive; ? = inconclusive; nt = not tested or not shown; [ ] = another dose, or the depositor's remark. Calls come from the whole dose curve; as a rule, active = well fitted curve in the direction sought with a large enough effect; inconclusive = small, poorly fitted or top-dose-only effect, or another doubt; inactive = no such curve, though single readings can be large; an effect the other way counts as inactive or inconclusive. Unless noted, % is set by controls: 0 for no effect and ±100 for the full control effect; potency is the fitted concentration of half-maximal effect.

SMILES | TDP1 cell noCPT | HT1080-NT tox | KB-3-1 tox | HT1080 IDH1KD tx | DT40 TDP1 CPT | KB-V1 cytotox
COC1=C[C@@H](C)C2CC3OC(=O)C[C@H]4C(C)=C(OC)C(=O)C([C@@]2(C)C1=O)[C@@]34C (stereo partly drawn) | -2%[9.04 µM] | nt | nt | nt | -12%[9.04 µM] | nt
O=C(c1ccco1)N(CCO)Cc1cc2cc3c(cc2[nH]c1=O)OCO3 | -19% | 3% | i | 0% | 10% | i
CCc1ccccc1S(=O)(=O)Cc1ccc(C(=O)NC2CCCC2)o1 | 8% | -1% | i | 10% | -21% | i
COCCNc1nc(-c2ccccc2CO)c2sc(-c3ccccc3)cc2n1 | 1.8µM* | ? | 5.8µM* | 0.92µM* | 1.3µM* | 21µM*
COc1ccc(C2Nc3ccccc3C(=O)N2c2ccccc2)cc1CSc1ccccn1 (stereo not drawn) | ? | -12% | i | -21% | ? | 4.1µM*
Cc1cc(C(=O)NCc2nnc3n2CCN(Cc2ccc(F)cc2F)CC3)c(C)o1 | -9% | nt | nt | nt | -25% | nt
Cn1c2ccccc2c(=O)c2ccc(C#Cc3ccccn3)cc21 | ? | -1% | i | 12% | ? | i
COc1ccc(-c2nc3ccccc3n3c(-c4cccc(C)c4)c4c(=O)n(C)c(=O)n(C)c4c23)cc1OC | 18µM* | nt | ? | nt | 16µM* | i
CCCN(CCC)CCCNC(=O)Cn1ncc2c3ccccc3n(Cc3ccc(F)cc3)c2c1=O | 21µM* | nt | i | nt | 18µM* | i
COc1ccc(/C=N\NC(=O)COc2ccccc2Cl)cc1Cn1nc(C)cc1C | 23µM* | ? | i | ? | ? | i
Cc1ccc(O)c(NC(=O)c2ccc(Br)c(S(=O)(=O)N3CCCCC3)c2)c1 | 5.2µM* | nt | i | nt | 9.2µM* | ?
O=C(CCSc1ccc(Cl)c(Cl)c1)NC12CC3CC(CC(C3)C1)C2 | ? | -23% | ? | -18% | 16µM* | ?
COc1ccc(CCN2CC(C(=O)NCc3cn(C)nc3C)CCC2=O)cc1 (stereo not drawn) | 7% | 2% | i | 11% | 3% | i
COc1cc2c(cc1OC)C(C)N(C(=O)CCNC(=O)c1ccccc1)CC2 (stereo not drawn) | 28% | -2% | i | 11% | -1% | i
Cc1nc(SCC(=O)Nc2cccnc2Cl)nc(C)c1C | 0% | 2% | i | 0% | -5% | ?
COc1cc(OC)cc(C(=O)O/N=C(\N)c2ccccn2)c1 | -27% | 14% | i | 13% | -3% | i
Cc1cccc(Cn2c(=O)n(-c3ccc(Cl)c(Cl)c3)c(=O)c3c(C)c(C)sc32)c1 | ? | nt | i | nt | -23% | i
Cc1ccc(C)c(NC(=O)C(Sc2nc3ccccc3c(=O)n2CC(C)C)c2ccccc2)c1 (stereo not drawn) | 2.6µM* | -5% | ? | -5% | 4.1µM* | ?
O=C(Nc1ccc(F)c(Cl)c1)C1CCCN(C2=NS(=O)(=O)c3ccccc32)C1 (stereo not drawn) | ? | -12% | i | -12% | ? | i
CN(C)c1ccc(Nc2nc3ccccc3n3nnnc23)cc1 | 23µM* | nt | nt | nt | ? | nt
CCc1nn(CC(=O)NCCc2ccc(SC)cc2)c(=O)c2cc3sccc3n12 | -3% | nt | nt | nt | -8% | nt
Cc1ccc(NC(=O)c2cc(=O)[nH]c3ccccc23)cc1 | 23% | -3% | i | -11% | -2% | i
COc1cc2sc(-c3ccccc3OC)c(-c3ccc(OCCN4CCOCC4)cc3)c2cc1OC | ? | ? | i | ? | ? | i
COc1ccccc1N(C)S(=O)(=O)c1ccc(C(=O)Nc2ccc3nc(C)sc3c2)cc1 | ? | -12% | ? | -27% | 16µM* | 23µM*
CCc1ccccc1NS(=O)(=O)c1cc(Br)cc2c1N(C(=O)C1CC1)CC2 | 18µM* | nt | i | nt | 16µM* | i
SMILES | TDP1 cell noCPT | HT1080-NT tox | KB-3-1 tox | HT1080 IDH1KD tx | DT40 TDP1 CPT | KB-V1 cytotox
CCCC(=O)N1CCC1(C)C(=O)Nc1cc(OC)c(OC)c(OC)c1 (stereo not drawn) | -13% | 13% | i | 0% | -16% | i
Cc1cccc(NS(=O)(=O)c2ccc(-c3cnc(C4CC4)o3)cc2)c1C | 0.01µM* | ? | 0.18µM* | ? | 0.0073µM* | ?
Cc1sc2nc(CSCC(=O)N(C)CC(=O)Nc3ccc(F)cc3)[nH]c(=O)c2c1C | ? | -8% | i | -4% | -29% | i
N#CCSc1ccccc1NC(=O)COC(=O)C1CCN(C(=O)c2ccc(Cl)cc2)CC1 | -16% | -2% | i | 4% | 2% | i
O=C(c1ccc(CSc2nc3ccncc3[nH]2)cc1)N1CCN(c2cccc(Cl)c2)CC1 | 7.3µM* | -14% | ? | -30% | 9.2µM* | i
Cc1ccc(NC(=O)CC2SC(=O)NC2=O)cc1 (stereo not drawn) | 5.8µM* | 10% | i | 6% | 2.6µM* | ?
Brc1cc(-c2ccccc2)nc(-c2ccccc2)n1 | -16% | ? | i | ? | 5% | i
Cc1ccc(C(O)c2ncc(-c3ccccc3Cl)[nH]2)cc1F (stereo not drawn) | ? | -11% | i | -23% | ? | i
CCOC(=O)c1ccc2c(c1)nc(SCc1cn3ccsc3n1)n2CC | 16µM* | -13% | i | -10% | ? | ?
O=C(O)CSc1nc2sc3c(c2c(=O)n1-c1ccccc1)CCC3 | -28% | -3% | i | -1% | 2% | i
Cc1cc2nc(-c3ccc(F)cc3)c(CC3CCCCC3)n2c(C)c1Br | 21µM* | -19% | i | -22% | ? | i
CCCC(=O)Nc1cc(C(=O)NCc2ccccc2)ccc1S(=O)(=O)c1ccc(Cl)cc1 | 21µM* | nt | i | nt | 21µM* | i
CC(C)=C1C2CCC1C1C(=O)N(NC(=O)COc3ccc(Cl)c(C)c3)C(=O)C21 (stereo not drawn) | -12% | 0% | i | -6% | -19% | i
Cc1ccc(C)c(N2CCN(C(=O)C34CC5CC(C3)CC(n3nnc(C)n3)(C5)C4)CC2)c1 | 7.3µM* | ? | ? | ? | 6.5µM* | ?
CCOC(=O)c1c(Oc2ccc(OC)cc2)nnc(-c2ccccc2)c1-c1ccccc1 | ? | nt | i | nt | 16µM* | i
COc1ccccc1C(=O)Nc1nnc(-c2ccc(F)cc2)o1 | -28% | -4% | ? | 12% | 7% | i
